# Mdm2-MdmX inh – inhibitors of human Mdm2-MdmX association, primary screen, cell-based, luminescence, split luciferase, SaOS-2, uHTS. AID 485346, 2010. actives 3% (n = 330,000). SaOS-2 split-luciferase Mdm2/MdmX complementation. inhibition, % at 8 µM;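 active = inhibition of at least 50% at 8 µM in the primary screen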
# CSC inhib – cancer stem cell viability inhibitors, primary screen, luminescence | inhibition, % at 7.5 µM | cancer stem cell-like cells viability | actives 1.1% (n = 300,000); in the data active = inhibition above about 75%; tested in HMLE shEcad cells
# Gli-Sufu block – Gli-Sufu pathway antagonists, primary screen, luciferase luminescence, Sufu-KO-LIGHT cells, uHTS. actives 0.74% (n = 340,000). inhibition, % at 5 µM. Sufu-KO-LIGHT fibroblasts, Gli luciferase reporter luminescence. AID 588413, 2011;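 active = inhibition above about 55%, limit read from the data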;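 note: 0% = DMSO-treated cells and 100% = wells with medium but no cells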
# PAX8 reporter – inhibitors of PAX8-driven TPO luciferase reporter, primary screen, RMG-I cells, single concentration; inhibition, % at 12.6 µM; SteadyGlo, 24 h; AID 652154, 2013; actives 1.2% (n = 360,000);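 active = mean replicate inhibition at least 60% with every replicate also reaching 60%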;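 note: luciferase light reporting Pax8 driven TPO promoter activity; plate controls were median of neutral control wells for no effect and mitoxantrone controls for full effect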
# Shn3 inh set2 – reduction of Shn3 3'UTR firefly luciferase signal, primary screen, Schnurri-3 inhibitor project, cell-based, Clone20 osteoblasts, set 2; Clone20 osteoblast Shn3 3'UTR firefly luciferase, 24 h; AID 588674, 2011; actives 0.52% (n = 360,000); inhibition, % at 12.5 µM;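 active = mean inhibition of at least 75% with every replicate also reaching 75%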;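 note: 0% = median of neutral control wells and 100% = pilot-screen positive control compound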
# Beta apoptosis – inhibitors of cytokine-induced beta cell apoptosis, primary screen, luminescence; protection from apoptosis, % (test concentration not listed); actives 0.8% (n = 300,000); INS-1E cytokine-induced death, ATP luminescence, 48 h; percent of positive-control rescue, neutral wells zero; AID 435005, 2010;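 active = Every replicate reaches about 75%, or at least half do and their mean reaches it too, limit read from the data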;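 note: 0% = cytokine-treated negative control wells and 100% = positive control rescue; higher means more ATP so stronger rescue from cytokine killing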
# * hit, by the source's call; / = not tested or not shown. Shown are actives, neighbours in structure and some others; about 4% of the full set was active somewhere.
SMILES,Mdm2-MdmX inh,CSC inhib,Gli-Sufu block,PAX8 reporter,Shn3 inh set2,Beta apoptosis
COc1ccc(-n2cc(-c3ccc(C)cc3)[n+]3c2SCC3)cc1,29,25,/,79*,79,113*
CC(C)OC(=O)N(C)C[C@H]1OCc2ccccc2-c2ccccc2C(=O)N([C@H](C)CO)C[C@H]1C,/,/,/,-5,/,/
Cc1ccc(S(=O)(=O)Nc2ccc3c(c2)C(=O)N([C@H](C)CO)C[C@H](C)[C@H](CN(C)S(=O)(=O)c2ccc(F)cc2)OCCCC[C@H](C)O3)cc1,/,/,/,68*,/,/
CN(C)S(=O)(=O)c1cccc(NC(=O)C(c2ccccc2)c2ccccc2)c1,13,-8,-14,7,4,1
C[C@H](CO)N1C[C@H](C)[C@H](CN(C)S(=O)(=O)c2cccs2)OCCCC[C@H](C)Oc2ccc(NC(=O)NC3CCCCC3)cc2C1=O,/,/,/,104*,/,/
C[C@@H]1CN([C@@H](C)CO)C(=O)Cc2cc(NC(=O)Cc3ccccc3)ccc2O[C@@H]1CN(C)S(=O)(=O)c1ccc(F)cc1,/,/,/,10,/,/
CCOC(=O)c1c(NC(=O)c2cc(-c3ccc(Cl)s3)nc3ccccc23)sc(C(N)=O)c1C,/,14,1,-2,-20,77*
CN(C)C(=O)C[C@H]1CC[C@H]2[C@@H](COc3ccc(NS(=O)(=O)c4cccc(F)c4)cc3C(=O)N2C)O1,/,/,/,9,/,/
CCOc1cc(/C=N/NC(=O)c2cc(-c3cccc(OC)c3)nc3ccccc23)ccc1O,-8,6,7,-7,71,99*
CCOc1ccc2ccccc2c1/C=N\NC(=O)OC,-4,4,4,141*,6,-5
C[C@@H]1CCCCO[C@H](CN(C)C(=O)Nc2ccc(C(F)(F)F)cc2)[C@H](C)CN([C@@H](C)CO)C(=O)c2cc(NS(=O)(=O)c3cccs3)ccc2O1,/,/,/,32,/,/
Cc1c(C)n(Cc2ccccc2)c2ccc(C(=O)OCCN(C)C)cc12,24,85*,-6,-28,16,-2
O=C(c1ccccc1F)N1CCCC(c2ccccc2)C1 (stereo not drawn),-10,-11,-4,67*,7,-6
C=CCC1(CC=C)CCCN1C(=O)c1cc(COc2ccc(C)nc2)on1,-42,3,77*,-21,41,105*
CC(/C=N/NC(=O)c1nnn(-c2nonc2N)c1CN(C)C)=C\c1ccco1,-8,-3,2,15,-7,1
COc1ccc(-c2nn(-c3ccccc3)cc2/C=N/Nc2ccc3ccccc3n2)cc1OC,21,5,8,18,8,86*
O=C(N/N=C/c1c(O)ccc2ccccc12)Nc1ccccc1,30,15,1,-33,/,3
Cc1ccc(S(=O)(=O)Nc2ccc(O)c3ncccc23)cc1,27,29,7,55,92*,49
C/C(=N\Nc1cccc(Cl)c1)C1(C)N(O)C(C)(C)C(c2ccco2)=[N+]1[O-] (stereo not drawn),5,84*,1,19,12,7
O=C(Nc1cccc(F)c1)N1CCCCN2[C@@H](CO)[C@@H](c3ccc(-c4ccncc4)cc3)[C@@H]2C1,/,/,/,110*,/,/
Cc1ccc(S(=O)(=O)NCC[C@@H]2CC[C@@H](NC(=O)c3ccccn3)[C@@H](CO)O2)cc1,/,/,/,4,/,/
Cn1nc(-c2ccc(Cl)cc2)c2cc(C(=O)NCCN3CCOCC3)sc21,12,47,-4,10,11,4
O=C(C1=C[C@@H](C2CC2)C[C@@H](OCc2ccc(CO)cc2)O1)N1CCCC1,/,/,/,-16,/,/
COC(=O)C[C@@H]1CC[C@@H]2[C@H](COc3ccc(NC(=O)NCc4ccccc4)cc3C(=O)N2C)O1,/,/,/,-20,/,/
CCOC(=O)c1sc(NC(=O)Nc2ccccc2Cl)cc1C,-51,94*,-133,-130,-53,42
C[C@@H]1CCCCO[C@H](CN(C)S(=O)(=O)c2ccc(F)cc2)[C@H](C)CN([C@H](C)CO)C(=O)c2cc(NC(=O)Nc3ccc(F)cc3)ccc2O1,/,/,/,7,/,/
O=C(NCCC1CCCCN1S(=O)(=O)c1ccc(F)cc1)C(=O)Nc1ccccc1F (stereo not drawn),6,-1,27,5,14,/
C#CCOCCOCCOCCNc1nc(N2CCN(C(=O)CCCCCCCCCCNC(=O)[C@H]([C@@H](C)CC)n3cc(CCCCN=C(N)N)nn3)CC2)nc(N2CCN(C(=O)CCCCCCCCCCNC(=O)[C@H](CCCN=C(N)N)n3cc(C[C@@H](C)CC)nn3)CC2)n1,-23,88*,/,/,/,98*
CN1CCN(C(=O)C[C@H]2CC[C@H](NC(=O)c3ccc4c(c3)OCO4)[C@H](CO)O2)CC1,/,/,/,-9,/,/
CCCc1nnc(NC(=O)c2nc(S(=O)(=O)Cc3ccc(C)cc3)ncc2Cl)s1,35,108*,32,21,91*,-18
